Test results: PubChem BioAssay (NCI)
This is part of a sample that, as a whole, favours compounds with a hit. Of some 79,000 tested, about 15% had one in any assay. The source made the active and inactive calls. No stated cut-off is given here; in the data, active means growth inhibition above about 70%; inactive means the rest. Where a SMILES comes first, the peptide text is derived from it. [ ]: non-standard residue; d: D form. The star is where a group is joined. ONb = O=[N+]([O-])c1ccc(CO*)cc1; AllylGly = C=CC[CH](N)C(=O)O; Boc = CC(C)(C)OC(=O)*

Experiments:
[1] = NCI Yeast Anticancer Drug Screen. Data for the rad50 strain (AID 155);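 further: 0% = growth of vehicle-only cultures of the same strain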; conditions: S. cerevisiae rad50 strain growth inhibition; at 50.0 µM; active compounds read high
In short: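 Genetically altered yeast (DNA repair pathway); compound treatment; growth inhibition vs vehicle ctrl.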

[2] = NCI Yeast Anticancer Drug Screen. Data for the mec2-1 strain (AID 157); conditions: S. cerevisiae mec2-1 strain, at 50.0 µM, active compounds read high
In short: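 Yeast mec2-1 mutant treated with compound. Readout: growth inhibition vs vehicle controls.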

[3] = NCI Yeast Anticancer Drug Screen. Data for the sgs1 mgt1 strain (AID 161);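 further: 0% = growth of cultures given vehicle only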; conditions: S. cerevisiae sgs1 mgt1 strain, at 50.0 µM, active compounds read high
In short: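 Test agents were incubated with a DNA-repair-mutant yeast strain. Growth was then read and compared against vehicle-treated controls.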

[4] = NCI Yeast Anticancer Drug Screen. Data for the cln2 rad14 strain (AID 165);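 further: 0% = growth equal to vehicle treated cultures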; conditions: S. cerevisiae cln2 rad14 strain, at 50.0 µM, active compounds read high
In short: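 cln2 rad14 yeast strain; compound exposure; growth inhibition read vs vehicle controls.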

[5] = NCI Yeast Anticancer Drug Screen. Data for the bub3 strain (AID 167); conditions: S. cerevisiae bub3 mutant strain, at 50.0 µM, active compounds read high
In short: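 Yeast carrying a defined mutation is treated with each compound, and growth is compared with that of vehicle-exposed cells to give inhibition.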

[6] = NCI Yeast Anticancer Drug Screen. Data for the mlh1 rad18 strain (AID 175); conditions: S. cerevisiae mlh1 rad18 strain growth inhibition; at 50.0 µM; active compounds read high
In short: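 Yeast w/ defined DNA-repair lesions; compound exposure; growth vs vehicle controls → % inhibition.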

Measured: growth inhibition

Cn1c(=S)[nH]c2cc(Cl)c(Cl)cc21
inactive: [1] 17.4% | [2] -3.05% | [3] 0.55% | [4] -21.7% | [5] -14.7% | [6] 20.4%

CC(=O)C1C(=O)C(=O)N(c2ccccc2N2C(=O)C(=O)C(C(C)=O)C2=O)C1=O (stereo not drawn)
inactive: [1] 18.6% | [2] -2.25% | [3] 10.8% | [4] 17.8% | [5] -2.35% | [6] 25.8%

CCN(CC)CCNc1ccc(N)c2sc3ccccc3c(=O)c12
inactive: [1] 8.45% | [2] 3.8% | [3] -18.7% | [4] -8.25% | [5] -37.6% | [6] -29.1%

Cc1cc(C)c2nc(N)sc2c1
inactive: [1] 24.3% | [2] 9.35% | [3] -5.8% | [4] -4.45% | [5] 12.4% | [6] 30.1%

O=c1cc(-c2ccc(Cl)cc2)oc(-c2ccc(Cl)cc2)c1
inactive: [1] 5.5% | [2] -7.65% | [3] 4.05% | [4] -35.9% | [5] 0.7% | [6] 2.8%

CN1C(=O)c2ccccc2CC12c1ccccc1C(=O)N2C (stereo not drawn)
inactive: [1] 2.8% | [2] -13.6% | [3] 22.9% | [4] -0.55% | [5] 15.9% | [6] 4.45%

O=[N+]([O-])c1cc2no[n+]([O-])c2cc1N1CCOCC1
active: [1] 98.8% | [2] 99.3% | [3] 99.2% | [4] 98.4% | [5] 99% | [6] 99.2%

CC(C)CN(CC(C)C)/N=C/c1cc([N+](=O)[O-])ccc1O
inactive: [1] -11.7% | [2] 9% | [3] -4.9% | [4] -3.65% | [5] -12.9% | [6] -14.8%

Cc1ccc(C(=O)Nc2ccc(CP(=O)(O)O)cc2CP(=O)(O)O)cc1NC(=O)Nc1cc(C(=O)Nc2ccc(CP(=O)(O)O)cc2CP(=O)(O)O)ccc1C
inactive: [1] -10.8% | [2] -5.45% | [3] -12.1% | [4] -0.25% | [5] 0.4% | [6] 9.65%

CC(=O)OCc1ccnc2ccc(OC(C)=O)cc12
inactive: [1] 0.05% | [2] 15.4% | [3] -6.4% | [4] -8.75% | [5] -5.2% | [6] 2.75%

CCC12CCCN(Cc3ccccc3)C1c1c([nH]c3ccccc13)C(C(=O)OC)C2 (stereo not drawn)
inactive: [1] 11.8% | [2] -2.25% | [3] 17.6% | [4] 13.7% | [5] -0.25% | [6] 2.3%

CCC(=O)c1nc(N)[nH]c1CC
inactive: [1] -36.7% | [2] -21.6% | [3] -12.1% | [4] -44.3% | [5] -3% | [6] -6.45%

Cc1ccc(C(=O)/C=C/c2ccco2)cc1
inactive: [1] 49% | [2] 33.6% | [3] 46% | [4] 33.5% | [5] 34.5% | [6] 61.3%

CCOC(=O)C(=O)c1cn(C)c(=O)n(C)c1=O
inactive: [1] 12.1% | [2] 2.85% | [3] 1.3% | [4] 3.8% | [5] 0.9% | [6] 10.6%

CC1=CCCC(C)(C)C1/C=C/C(C)=N/NC(=O)Nc1ccccc1 (stereo not drawn)
inactive: [1] 32.2% | [2] -6.2% | [3] 0.25% | [4] -8.85% | [5] 8.85% | [6] 16.4%

O=c1[nH]nc(-c2ccc3c(c2)Cc2ccccc2-3)c2ccccc12
inactive: [1] 12.8% | [2] -0.15% | [3] -23.9% | [4] -1.95% | [5] 10.3% | [6] 17.5%

C/C(O)=C(\C=N\C(=S)N=Nc1c(O)[nH]c2ccccc12)C(=O)Nc1ccccc1C
inactive: [1] 51.5% | [2] 36.6% | [3] 43.4% | [4] 32.5% | [5] 62% | [6] 62%

CCCCC#CCC#Cc1ccccc1
inactive: [1] -4.3% | [2] 5.25% | [3] 6.85% | [4] 23.2% | [5] -10.9% | [6] 10.1%

OCc1ccc(CO)o1
inactive: [1] 17.8% | [2] 15.7% | [3] -16.4% | [4] -1.55% | [5] 24.1% | [6] 5.4%

C=CCC(NC(=O)OC(C)(C)C)C(=O)NC(CCC(=O)OCc1ccc([N+](=O)[O-])cc1)C(N)=O (stereo not drawn) (Boc-[AllylGly]-Glu(ONb)-NH2; configuration not given here)
inactive: [1] -7.75% | [2] -36.7% | [3] -20.1% | [4] 9.25% | [5] -2.35% | [6] -9.2%

CC(C)([NH-])C[NH-].O=C(O)CCO.[Pt+2]
inactive: [1] 27.8% | [2] -8.8% | [3] -2.8% | [4] 17.6% | [5] 8.65% | [6] 14.2%

O=C1OC2C(Cl)C3CC1C2C3 (stereo not drawn)
inactive: [1] -12.2% | [2] -9.6% | [3] -22.3% | [4] -13.2% | [5] 4.65% | [6] -31.4%

COc1ccc(C(CC(=O)O)CC(=O)O)cc1
inactive: [1] 46.3% | [2] 12.3% | [3] 16.9% | [4] 15.1% | [5] 6.35% | [6] 44.5%

CCc1nc(N)nc(C(=O)NCCNC(=O)c2nc(N)nc(CC)c2C)c1C
inactive: [1] -38.1% | [2] -14.2% | [3] -11.6% | [4] -16.7% | [5] -13.4% | [6] -45.5%

O=C(N/C(=C\c1ccccc1Cl)c1nc2ccccc2[nH]1)c1ccccc1
inactive: [1] -20.5% | [2] -15.1% | [3] -23% | [4] 10.2% | [5] 38.9% | [6] 10%

CC(C)(CNC(=O)C12CC3CC(CC(C3)C1)C2)NC(=O)C12CC3CC(CC(C3)C1)C2
inactive: [1] 15.9% | [2] 12.5% | [3] 14.1% | [4] 11.1% | [5] 0.85% | [6] 27.8%

CC1(C)C2=CCCC(=O)[C@@]2(C)CC[C@@H]1O
inactive: [1] -4.15% | [2] 4.65% | [3] -4.9% | [4] -26.1% | [5] 1.55% | [6] 3.35%

CCc1ccc(C(=O)O)o1
inactive: [1] -9% | [2] -12.1% | [3] -7.35% | [4] 7.8% | [5] 12.7% | [6] 12.3%

Nc1ncc[nH]c1=O
inactive: [1] -16.1% | [2] -4.1% | [3] 1.25% | [4] -4.1% | [5] 2.9% | [6] -20.2%

Cc1nc2nc(NCCCN(C)C)nc(NCCCN(C)C)c2nc1C
inactive: [1] 18.8% | [2] 1.25% | [3] 22.1% | [4] 23.6% | [5] 21.4% | [6] 15.3%

CC1(C)COC(c2ccc3ccccc3c2)OC1
inactive: [1] 26% | [2] 10.7% | [3] -6.2% | [4] -21.9% | [5] 35.4% | [6] -5.8%

c1ccc(C2c3ccccc3-c3ncnc(N4CCCCC4)c32)cc1 (stereo not drawn)
inactive: [1] 9.4% | [2] -3.15% | [3] 24.8% | [4] 15.1% | [5] -0.45% | [6] 14.7%

COc1ccc(/C=C/C(=O)C(C)(C)CN(C)CCN(C)C)cc1
inactive: [1] -36% | [2] -7.25% | [3] -23.9% | [4] -7.65% | [5] -5.25% | [6] -8.45%

Nc1cccc2ccc(S(=O)(=O)O)cc12
inactive: [1] -3.05% | [2] -9% | [3] -24.4% | [4] -13.8% | [5] -9.9% | [6] 8.85%

CO[Si](C)(OC)c1ccccc1
inactive: [1] -0.6% | [2] -23.8% | [3] -32.1% | [4] 13.2% | [5] -25.8% | [6] 2.75%

Cc1c2c([nH]c(=O)c1C)C=CC(Br)C2Br (stereo not drawn)
inactive: [1] -0.7% | [2] 0.55% | [3] 1.5% | [4] 3.2% | [5] 0.2% | [6] 6.95%

O=C(O)CO
inactive: [1] -7.7% | [2] 3.05% | [3] -6.25% | [4] -1.25% | [5] -9.15% | [6] -29.1%

CCN1C(=O)/C(=C/c2ccc(OCC(=O)O)cc2)SC1=S
inactive: [1] -6.9% | [2] -10.9% | [3] 0.35% | [4] -44.9% | [5] -2.2% | [6] -9.65%
